The target in experiment [1] is Androgen receptor (Homo sapiens) (UniProt P10275). Nature of the experiment: qHTS assay to identify small molecule antagonists of the androgen receptor (AR) signaling pathway using the MDA cell line in the presence of 0.5 nM R1881 (AID 1259243). Further: nearly all actives have a fitted effect of over 50% in size. Further: potency means the concentration at half of the fitted maximal effect. In a few lines:
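Steps: seed MDA-kb2 cells, incubate 5 hr at 37C; pin-transfer compounds in DMSO; add R1881 to 0.5 nM final; incubate 16 hr; add ONE-Glo, wait 30 min at room temperature; read luminescence.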
A general note: In qHTS, concentration-response curves come from the screen itself.

For experiment [2], the target named is Estrogen receptor (Homo sapiens) (UniProt P03372). Nature of the experiment: qHTS assay to identify small molecule antagonists of the estrogen receptor alpha (ER-alpha) signaling pathway using the BG1 cell line in the presence of 0.1 nM 17-beta-estradiol (AID 1259244). Further: nearly all actives have a fitted effect of over 50% in size. Further: potency means the concentration at half of the fitted maximal effect. In a few lines: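 After 5 days in hormone-depleted medium (charcoal-stripped serum, no phenol red), VM7Luc4E2 cells were seeded, incubated 24 h, then co-treated with compound and 0.1 nM (final) estradiol for 22 h before luminescence detection.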
Chain of Estrogen receptor (Homo sapiens) (P03372 whole entry, looked up): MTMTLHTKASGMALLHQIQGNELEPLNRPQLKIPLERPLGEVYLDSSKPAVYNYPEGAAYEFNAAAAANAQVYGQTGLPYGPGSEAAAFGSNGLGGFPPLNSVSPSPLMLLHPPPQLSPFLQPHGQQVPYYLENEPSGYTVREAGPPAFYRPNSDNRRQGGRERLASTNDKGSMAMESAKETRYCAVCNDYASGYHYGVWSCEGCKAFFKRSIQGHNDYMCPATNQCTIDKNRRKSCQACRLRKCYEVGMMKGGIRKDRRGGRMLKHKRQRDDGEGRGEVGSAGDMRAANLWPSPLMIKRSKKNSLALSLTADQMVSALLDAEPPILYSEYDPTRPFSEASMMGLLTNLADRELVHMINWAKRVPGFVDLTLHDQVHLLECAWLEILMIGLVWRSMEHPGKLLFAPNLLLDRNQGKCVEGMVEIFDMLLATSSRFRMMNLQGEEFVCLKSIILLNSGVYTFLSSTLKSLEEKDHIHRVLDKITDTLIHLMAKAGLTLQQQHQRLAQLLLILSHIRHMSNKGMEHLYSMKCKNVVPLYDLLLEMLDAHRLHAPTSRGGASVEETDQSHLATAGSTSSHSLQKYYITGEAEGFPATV

A short description of experiment [3]: qHTS assay to identify small molecule HDAC inhibitors (AID 1259364). Further: top concentration of the series differs between compounds; nearly all actives have a fitted effect of over 45% in size. In a few lines: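 Homogeneous cell-based luminescent assay of endogenous class I/II HDAC activity; HCT-116 cells, 2 h compound exposure, 30 min HDAC-Glo development at RT.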
A short description of experiment [4]: qHTS assay to identify small molecule HDAC inhibitors - cell viability counter screen (AID 1259365). Further: nearly all actives have a fitted effect of over 50% in size. Further: potency means the concentration at half of the fitted maximal effect. In a few lines: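 Cytotoxicity was gauged in wild-type HCT-116 cells after a brief 2hr treatment with DMSO-dissolved compounds at 37C and 5% CO2, using CellTiter-Glo luminescence developed for 30min at room temperature.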
Experiment [5] is described as follows: qHTS assay to identify small molecule agonists of the sonic hedgehog signaling (Shh) pathway - cell viability counter screen (AID 1259366). Further: nearly all actives have a fitted effect of over 50% in size. Further: potency means the concentration at half of the fitted maximal effect. Summed up:
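Stable Gli1-Luc NIH/3T3 clone, 2,000 cells/well. Compound exposure 24hr at 37C. Read-out: CellTiter-Fluor fluorescence.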

Experiment [6] can be described thus: qHTS assay to identify small molecule antagonists of the sonic hedgehog signaling (Shh) pathway - cell viability counter screen (AID 1259367). Further: nearly all actives have a fitted effect of over 55% in size. Further: potency means the concentration at half of the fitted maximal effect. In a few lines: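 Using CellTiter-Fluor, viability of Gli1-Luc reporter 3T3 cells is read by fluorescence in the wells used for the Shh luciferase assay. Treatment lasts 23 hr with conditioned medium, then reagent 1 hr at 37C.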

The nature of experiment [7]: qHTS assay to identify small molecule agonists of the sonic hedgehog signaling (Shh) pathway (AID 1259368; calls by dose curve;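 further: NIH/3T3-derived 3T3Gli1-Luc cells carrying a stable Gli1-driven firefly luciferase reporter; series mostly up to about 92 µM; nearly all actives have a fitted effect of over 15% in size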). Summed up:
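Steps: seed 3T3 Gli1-Luc cells, incubate 4 hr at 37 C, pin-transfer compounds in DMSO alongside a positive control, incubate 24 hr, add luciferase detection reagent, wait 30 min at room temperature, read luminescence.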

Experiment [8] can be described thus: qHTS assay to identify small molecule antagonists of the sonic hedgehog signaling (Shh) pathway (AID 1259369; calls by dose curve; further: nearly all actives have a fitted effect of over 45% in size; further: potency means the concentration at half of the fitted maximal effect). In a few lines:
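Inhibition of Shh signalling is measured as reduced Gli1-response-element firefly luciferase output in an NIH/3T3-derived stable reporter clone stimulated with conditioned medium for 24hr.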

In experiment [9] the target is Estrogen receptor beta (Homo sapiens) (UniProt Q92731). Kind of experiment: qHTS assay to identify small molecule agonists of the estrogen receptor beta (ER-beta) signaling pathway (AID 1259377; active means well fitted activation curve with a large enough effect in the signal ratio in the repeat runs, not every such curve was filed as active; the % refers to the signal ratio). In a few lines: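 Measured by fluorescence intensity from a B/G FRET beta-lactamase substrate (2 h, room temperature) in ER-beta-UAS-bla HEK293T cells treated with DMSO-dissolved compounds for 16 hr at 37C and 5% CO2.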
Chain of Estrogen receptor beta (Homo sapiens) (Q92731 whole entry, looked up): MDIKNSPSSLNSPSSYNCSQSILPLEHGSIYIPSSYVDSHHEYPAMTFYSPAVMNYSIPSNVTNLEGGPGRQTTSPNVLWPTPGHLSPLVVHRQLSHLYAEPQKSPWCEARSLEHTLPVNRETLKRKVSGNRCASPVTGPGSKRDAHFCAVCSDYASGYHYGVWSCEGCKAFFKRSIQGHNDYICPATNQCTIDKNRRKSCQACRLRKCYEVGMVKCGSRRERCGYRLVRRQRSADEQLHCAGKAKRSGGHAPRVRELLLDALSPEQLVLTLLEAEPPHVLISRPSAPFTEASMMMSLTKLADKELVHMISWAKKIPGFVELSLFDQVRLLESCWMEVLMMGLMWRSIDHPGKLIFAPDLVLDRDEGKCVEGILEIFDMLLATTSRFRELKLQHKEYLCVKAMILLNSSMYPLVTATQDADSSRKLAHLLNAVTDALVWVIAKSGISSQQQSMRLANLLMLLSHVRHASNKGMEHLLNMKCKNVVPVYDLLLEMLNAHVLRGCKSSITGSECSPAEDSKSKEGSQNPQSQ

The nature of experiment [10]: qHTS assay to identify small molecule phospholipidosis (PLD) inducers (AID 1259344; active means well fitted curve in the direction sought with a large enough effect; an effect the other way counts as inactive or inconclusive). Summed up:
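Fluorescent phospholipid staining (LipidTOX Red) measured by automated microscopy in fixed HepG2 cells after 24 h treatment; nuclei counterstained with Hoechst 33342; amiodarone as reference inducer.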

Values joined by “and” are separate entries in the source; they are usually repeats but may differ in a detail not shown here. Equal entries are not always repeated. Records with an inconclusive call do not appear. The source holds several records for some structures; these can differ, active in one and inactive in another. Active and inactive are the calls of the source. Unless noted, the call rests on the fitted dose curve; in most records, active means well fitted curve in the direction sought with a large enough effect in the repeat runs; inconclusive means weak or mixed curves; inactive means no such curve, though single readings can be large; an effect the other way counts as inactive or inconclusive.

Chain of Androgen receptor (Homo sapiens) (P10275 whole entry, looked up): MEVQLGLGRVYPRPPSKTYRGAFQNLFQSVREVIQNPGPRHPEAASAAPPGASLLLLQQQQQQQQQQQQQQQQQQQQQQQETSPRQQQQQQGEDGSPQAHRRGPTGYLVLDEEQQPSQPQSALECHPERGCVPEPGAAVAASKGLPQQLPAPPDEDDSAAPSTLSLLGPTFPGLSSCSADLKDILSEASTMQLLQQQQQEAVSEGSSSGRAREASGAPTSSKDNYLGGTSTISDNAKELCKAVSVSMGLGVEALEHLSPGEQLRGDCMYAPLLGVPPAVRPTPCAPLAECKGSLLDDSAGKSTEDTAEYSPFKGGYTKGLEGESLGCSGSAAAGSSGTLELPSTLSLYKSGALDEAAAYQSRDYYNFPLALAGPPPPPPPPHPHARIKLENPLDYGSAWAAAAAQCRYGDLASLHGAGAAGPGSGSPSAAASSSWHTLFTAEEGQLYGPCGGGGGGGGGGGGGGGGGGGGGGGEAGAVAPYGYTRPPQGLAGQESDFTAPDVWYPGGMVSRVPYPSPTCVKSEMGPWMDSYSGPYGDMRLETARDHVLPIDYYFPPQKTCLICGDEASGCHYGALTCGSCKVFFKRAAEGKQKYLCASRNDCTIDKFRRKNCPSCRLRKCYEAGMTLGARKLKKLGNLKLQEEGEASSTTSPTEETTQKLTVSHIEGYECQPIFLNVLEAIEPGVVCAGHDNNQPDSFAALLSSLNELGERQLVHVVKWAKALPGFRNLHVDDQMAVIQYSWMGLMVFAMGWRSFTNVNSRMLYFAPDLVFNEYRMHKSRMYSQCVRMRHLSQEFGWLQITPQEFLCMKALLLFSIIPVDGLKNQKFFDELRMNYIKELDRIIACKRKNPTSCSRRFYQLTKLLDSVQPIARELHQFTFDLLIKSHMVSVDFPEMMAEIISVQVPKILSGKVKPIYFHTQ

Consider `Nc1nc(=S)c2[nH]cnc2[nH]1`, for which the Potency entry in experiment [1], in experiment [2], in experiment [3], in experiment [4], in experiment [5] and in [6] was “inactive” each time. For the same compound, in [7], the Potency result is “inactive”. Also, the Potency in experiment [8] was 842 nM (active) and 545 nM (active) and 596 nM (active). Moreover, the compound was classed as inactive in experiment [9].

For `CC(C)CCOCc1ccccc1`, the Potency result in experiment [1], in [2], in [3], in experiment [4], in experiment [5] and in [6] was “inactive” in each case. Moreover, the Potency result in [7] and in experiment [8] was “inactive” throughout. Also, in [9], the result was inactive.

As for `CC(=O)Nc1ccc(C(=O)CCl)cc1`, the Potency entry in experiment [1] was “inactive and 54.5 µM (active)”; in [5], 21.7 µM (active); in [8], “inactive and 30.6 µM (active)”. Further, the Potency entry in experiment [3], in experiment [4], in [6] and in [7] was “inactive” in each case. In addition, the compound was classed as inactive in [9].

`O=Nc1ccc(Nc2ccccc2)cc1`: the Potency was 48.8 µM (active) and 54.5 µM (active) in [1]; 24.5 µM (active) and 24.3 µM (active) in experiment [5]; 27.4 µM (active) and 54.5 µM (active) in experiment [6]; 1.38 µM (active) and 2.43 µM (active) in experiment [8]. Besides, the Potency entry in experiment [2] and in [7] was “inactive” in each case. For the same compound, in experiment [9], the compound was called inactive.

`CCOc1ccccc1C(N)=O`: the Potency entry in experiment [1], in [2], in [3], in [4], in experiment [5] and in experiment [6] was “inactive” in each case. Besides, the Potency entry in experiment [7] and in [8] was “inactive” in each case. Also, the compound was classed as inactive in experiment [9].

For `CCCCCCCCCCCCc1ccccc1O`, the Potency in [1] is 30.2 µM (active) and 24.3 µM (active); in experiment [2] it was “inactive and 61.1 µM (active)”; in [5], 60.3 µM (active) and 61.1 µM (active); in experiment [6] it was 60.3 µM (active) and 61.1 µM (active); in [8] it was 67.7 µM (active) and 34.4 µM (active). Also, the Potency result in [3], in [4] and in experiment [7] was “inactive” in each case.

In the case of `CC1=CC(=O)c2ccccc2C1=O`, the Potency in experiment [1] was 21.7 µM (active) and 29.8 µM (active); in experiment [2], 30.6 µM (active) and 29.8 µM (active); in experiment [4], 68.6 µM (active) and inactive; in [5], 13.7 µM (active) and 13.3 µM (active); in experiment [6], 27.3 µM (active) and 13.3 µM (active); in [8] it was 24.3 µM (active) and 16.8 µM (active). In addition, the Potency result in [10], in [3] and in [7] was “inactive” throughout.

On to `CCC(C)(Oc1ccc(C2(c3ccc(OC(C)(CC)C(=O)O)cc3)CCCCC2)cc1)C(=O)O` (stereo unspecified), for which the Potency result in experiment [1], in experiment [2], in experiment [10], in experiment [3], in experiment [4] and in [5] was “inactive” each time. The Potency entry in experiment [6], in experiment [7] and in [8] was “inactive” in each case.

On to `Oc1ccc(Cl)cc1Cc1cc(Cl)ccc1O`, for which the Potency in experiment [1] was 13.9 µM (active) and 27.3 µM (active) and 23.7 µM (active); in experiment [2] it was 44.1 µM (active) and 68.6 µM (active); in [5] it was 62.3 µM (active) and inactive; in experiment [6], 55.5 µM (active) and 43.3 µM (active) and inactive; in experiment [8], 15.6 µM (active) and 21.7 µM (active). Besides, the Potency result in experiment [3], in experiment [4] and in [7] was “inactive” in each case. For the same compound, the compound was called inactive in experiment [9].

Regarding `O=Cc1ccc(Cl)cc1`, the Potency result in experiment [1], in [3], in experiment [4], in [5], in experiment [6] and in experiment [7] was “inactive” throughout. Besides, the Potency entry in experiment [8] was “inactive”. For the same compound, in [9], the result was inactive.

As for `CC1COC(=O)O1` (stereo unspecified), the Potency entry in [1], in experiment [2], in [3], in [4], in experiment [5] and in [6] was “inactive” in each case. For the same compound, the Potency result in experiment [7] and in experiment [8] was “inactive” in each case. Further, the result in experiment [9] was inactive.

Regarding `Nc1ccc(O)cc1`, the Potency in experiment [1] was 25.3 µM (active) and inactive; in [2] it was 28.4 µM (active) and inactive; in experiment [5], 17.9 µM (active); in [6], 31.8 µM (active) and inactive; in experiment [8], 7.99 µM (active) and inactive. The Potency entry in experiment [10], in experiment [3], in experiment [4] and in experiment [7] was “inactive” each time. The call in experiment [9] was inactive.

Turning to `CCCCCCCCCCCCCC[P+](CCCC)(CCCC)CCCC`, the Potency was 1.08 µM (active) and 1.72 µM (active) in experiment [1]; 2.71 µM (active) and 4.33 µM (active) in experiment [2]; 68.2 µM (active) and 68.6 µM (active) in [4]; 27.1 µM (active) in [5]; 30.5 µM (active) and 30.6 µM (active) in [6]; 24.2 nM (active) and 61.1 nM (active) in [8]. For the same compound, the Potency result in experiment [3] and in experiment [7] was “inactive” in each case.

In the case of `NCCO`, the Potency result in experiment [2], in experiment [10], in [3], in experiment [4], in experiment [5] and in [7] was “inactive” in each case. Besides, the Potency result in experiment [6] was “inactive and 43.3 µM (active)”; in [8], “inactive and 15.4 µM (active)”.

On to `Cc1ccc(-c2cc(C(F)(F)F)nn2-c2ccc(S(N)(=O)=O)cc2)cc1`, for which the Potency in experiment [1] is 54.3 µM (active) and 68.6 µM (active); in experiment [5] it was 60.9 µM (active) and 61.1 µM (active) and inactive; in experiment [6] it was 54.3 µM (active) and 61.1 µM (active) and inactive; in [8], 21.6 µM (active) and 13.7 µM (active) and inactive. In addition, the Potency entry in [2], in experiment [10], in experiment [3], in experiment [4] and in experiment [7] was “inactive” throughout.

On to `COc1cc(C(=S)N2CCOCC2)ccc1O`, for which the Potency entry in [1], in experiment [2], in [3], in [4], in experiment [5] and in experiment [6] was “inactive” each time. Moreover, the Potency result in [7] and in experiment [8] was “inactive” throughout.

Consider `Cc1ccc(S(=O)(=O)Oc2ccc(N=Nc3ccc(-c4ccc(N=Nc5c(O)ccc6cc(S(=O)(=O)O)cc(S(=O)(=O)O)c56)c(C)c4)cc3C)cc2)cc1`, for which the Potency is 17.3 µM (active) and 20 µM (active) in experiment [1]; 24.4 µM (active) and 15.9 µM (active) in experiment [5]; 24.4 µM (active) and 20 µM (active) in experiment [6]. The Potency result in experiment [3], in [7] and in experiment [8] was “inactive” each time. Besides, the outcome in [9] was inactive.

For `BrC1CCC(Br)C(Br)CCC(Br)C(Br)CCC1Br` (stereo unspecified), the Potency result in experiment [1], in experiment [2], in experiment [3], in experiment [4], in experiment [5] and in experiment [6] was “inactive” in each case. The Potency entry in experiment [7] is “inactive”. The Potency in experiment [8] was 32.6 µM (active). The outcome in experiment [9] was inactive.

Turning to `CCC[C@H](N[C@@H](C)C(=O)N1[C@H](C(=O)O)C[C@@H]2CCCC[C@@H]21)C(=O)OCC`, the Potency result in experiment [2], in experiment [10], in experiment [3], in experiment [4], in experiment [5] and in experiment [6] was “inactive” throughout. Also, the Potency entry in [7] and in experiment [8] was “inactive” in each case.

(Values after PubChem BioAssay (Tox21).)
